Shown are actives, neighbours in structure and some others; about 4.9% of the full set was active somewhere.
USP8 inh = inhibitors of human USP8 deubiquitinase | P40818 | purified USP8, Ub-rhodamine cleavage fluorescence, 30 min | inhibition, % at 20 µM | 47,000 tested, 4.2% active | AID 1645853
USP7 block = inhibitors of human USP7 deubiquitinase; purified USP7, Ub-rhodamine cleavage fluorescence; inhibition, % at 20 µM; 47,000 tested, 0.3% active
OTUD3 block = blocks human OTUD3 ubiquitin-rhodamine cleavage; inhibition, % at 25 µM; purified OTUD3, Ub-rhodamine fluorescence, 2 h; 47,000 tested, 0.7% active
USP10 inh = blocks human USP10 ubiquitin-rhodamine cleavage | Q14694 | purified USP10, Ub-rhodamine fluorescence, 60 min | inhibition, % at 20 µM | 47,000 tested, 1.1% active | AID 1645856
Target sequence (Q14694 whole entry, looked up): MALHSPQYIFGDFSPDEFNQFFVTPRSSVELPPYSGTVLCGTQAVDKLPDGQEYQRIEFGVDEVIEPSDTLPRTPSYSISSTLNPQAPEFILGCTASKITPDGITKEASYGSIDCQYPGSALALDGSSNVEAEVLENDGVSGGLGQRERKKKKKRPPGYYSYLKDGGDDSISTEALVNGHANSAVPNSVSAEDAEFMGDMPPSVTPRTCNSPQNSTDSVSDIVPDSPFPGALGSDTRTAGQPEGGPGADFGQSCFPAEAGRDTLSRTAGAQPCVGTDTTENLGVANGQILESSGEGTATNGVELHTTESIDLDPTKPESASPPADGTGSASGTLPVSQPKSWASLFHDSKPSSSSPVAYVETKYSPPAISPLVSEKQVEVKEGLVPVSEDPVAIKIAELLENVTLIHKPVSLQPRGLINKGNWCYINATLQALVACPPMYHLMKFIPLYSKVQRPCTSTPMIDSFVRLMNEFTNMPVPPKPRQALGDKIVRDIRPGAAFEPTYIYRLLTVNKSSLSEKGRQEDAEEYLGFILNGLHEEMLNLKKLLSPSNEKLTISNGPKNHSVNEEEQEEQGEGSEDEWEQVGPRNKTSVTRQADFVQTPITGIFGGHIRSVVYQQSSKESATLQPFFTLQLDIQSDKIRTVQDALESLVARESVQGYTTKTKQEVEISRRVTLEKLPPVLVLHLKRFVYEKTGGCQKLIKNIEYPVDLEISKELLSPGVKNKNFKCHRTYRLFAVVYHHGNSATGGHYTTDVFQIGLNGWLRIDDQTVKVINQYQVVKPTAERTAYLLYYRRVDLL
UCHL1 inh = blocks human UCHL1 ubiquitin-rhodamine cleavage; purified UCHL1, Ub-rhodamine cleavage fluorescence; inhibition, % at 20 µM; 47,000 tested, 0.2% active
A number is an active result; n = inactive. No stated cut-off is given here; in the data, active means inhibition above about 30%; inactive means the rest.

SMILES	USP8 inh	USP7 block	OTUD3 block	USP10 inh	UCHL1 inh
Cc1ccc(-c2cc(C(F)F)n3ncc(C(=O)Nc4ccc5c(c4)OCO5)c3n2)cc1	47	n	n	n	n
O=c1[nH]c2c(cc1CNc1ccc(Cl)cc1)c(-c1cccc(F)c1)nn2-c1ccccc1	n	n	n	n	n
CC(C)CCN1[C@H]2CCN(c3ncc(F)cn3)CC[C@@H]2Oc2ccccc2S1(=O)=O	n	n	n	n	n
O=C(O)c1ccc(CS(=O)c2ccc(F)cc2)o1 (stereo unspecified)	n	n	n	n	n
O=C(NCc1cccc(Cl)c1)c1cc(CN2CCOCC2)on1	n	n	n	n	n
Cc1ccc(NC(=O)CN2CCC(O)CC2)cc1S(N)(=O)=O	n	n	n	n	n
COc1ccc(NC2c3ccccc3C(=O)N2c2ccccn2)cc1 (stereo unspecified)	83	n	n	n	n
O=C(N[C@H]1CCCc2ccccc21)c1cc(-c2ccco2)on1	33	n	n	n	n
Cc1ccc(S(=O)(=O)Nc2ccc(Cl)cc2)cc1NC(=O)CC(=O)c1ccccc1	51	n	n	n	n
COc1ccc(CCNC(=O)Cn2c(=O)c3sccc3n(Cc3ccccc3C#N)c2=O)cc1OC	n	n	n	n	n
O=C(CSc1n[nH]c(-c2cc(Br)ccc2O)n1)NCCc1ccccc1	81	n	n	n	n
CC(C)CC(=O)N1CCN(C(=O)COc2ccc3ccccc3c2)CC1	n	n	n	n	n
O=C1c2c(O)c(Cl)cc3c2[C@@]2(Oc4ccc(O)c5c4[C@]3(O2)[C@@H]2O[C@@H]2C5=O)[C@@H]2O[C@H]12	n	82	89	40	84
C[C@]12C(=O)N(C3CCCC3)CC(=O)N1CC(c1ccccc1Cl)c1c2[nH]c2ccccc12 (stereo partly specified)	n	n	n	n	n
COc1cc2cc3c(c(O)c2c(O)c1-c1c(OC)cc2cc4c(c(O)c2c1O)C(=O)OC1CC(C)OC41)C(=O)OC1CC(C)OC31 (stereo unspecified)	58.2	n	n	n	n
N#Cc1c2n(c(=O)n(Cc3ccc(F)cc3)c1=O)CCC2	n	n	n	n	n
O=C(Nc1ccc(OC(F)(F)F)cc1)C(=O)c1cn(CC(=O)N2CCOCC2)c2ccccc12	n	n	n	n	n
O=C(CSc1nc(C2CC2)n(-c2ccccc2)n1)Nc1ccc2[nH]c(=O)[nH]c2c1	n	n	n	n	n
CCOC(=O)c1cc2c(ccn2C)n1Cc1cccc2ccccc12	87	n	n	n	n
O=c1[nH]c(C2CCN(S(=O)(=O)c3ccc(S(=O)(=O)NC4CC4)cc3)CC2)nc2c1nnn2Cc1cccc(Cl)c1	n	n	n	32	n
Cc1ccc(CNC(=O)c2cnc3ccccc3n2)cc1	n	n	30.2	n	n
Cc1ccc(N2CC(C(=O)Nc3cccc(-c4noc(C)n4)c3)CC2=O)cc1 (stereo unspecified)	40	n	n	n	n
O=C(Cc1cccnc1)Nc1ccc(N2CCN(C3CCCC3)C2=O)nc1	37	n	n	n	n
Clc1ccc(CN2CCc3nc(Nc4ccc5c(c4)OCO5)ncc3C2)cc1	30.1	n	n	n	n
O=C(CCn1c(=O)c2sccc2n(Cc2ccc([N+](=O)[O-])cc2)c1=O)NCc1ccccc1	61	n	44	39	n
SMILES	USP8 inh	USP7 block	OTUD3 block	USP10 inh	UCHL1 inh
CCc1nnc(NC(=O)CCCOc2ccc(C(C)(C)C)cc2)s1	n	n	n	n	n
O=C(NCc1ccccc1F)c1nc2n(n1)-c1ccccc1S(=O)(=O)N2	n	n	n	n	n
CC(C(=O)NCc1ccc2c(c1)OCO2)N1CCN(c2ccc(O)cc2)CC1 (stereo unspecified)	60	n	n	n	n
COC(=O)c1ccc2c(=O)n(CCCCCC(=O)NCc3cccc(Cl)c3)c(=O)[nH]c2c1	65	n	n	39	n
Cn1c(C(=O)NCc2ccccn2)cc2c(=O)[nH]c3ccccc3c21	87	n	n	n	n
COc1ccccc1CNC(=O)c1cnc(Nc2ccccc2OC)c2ccccc12	n	n	n	n	n
O=C(Cc1cc(-c2ccc(F)cc2)on1)NCc1ccccc1	n	n	n	n	n
O=C(CNC(=O)c1ccc2nc(-n3cccc3)sc2c1)NCc1cccc(Cl)c1	69	n	n	n	n
COCCN1C(=O)c2ccccc2C(C(=O)Nc2ccc3c(c2)OCO3)C12CCCC2 (stereo unspecified)	69	n	n	n	n
COC(=O)c1cc2c(ccn2C)n1CC(=O)N1CCCC1	n	n	n	n	n
Cc1cc(O)c(Oc2cc(C)cc(O)c2O)c(O)c1	n	n	34	n	n
CCn1cc(NC(=O)CN2CCC3(CC=CCOC3)CC2)c(C)n1	n	n	46	n	n
O=C(Cn1c(=O)n(-c2ccccc2)c(=O)c2ccc(C(=O)NCc3ccc4c(c3)OCO4)cc21)NCCC1=CCCCC1	75	n	58	32	n
O=C(Nc1nccs1)C1c2ccccc2C(=O)N(Cc2ccccc2)C12CCCC2 (stereo unspecified)	69	n	n	n	69
CN(C)c1ccc(/C=N/NC(=O)c2ccc(Cl)cc2)cc1	51	n	n	n	n
CCCN(Cc1nnc(-c2ccccc2Cl)o1)C(=O)c1ccccc1	n	n	n	n	n
O=S(=O)(c1cccc2cccnc12)N1CCCC1c1ccc(F)cc1 (stereo unspecified)	n	n	n	n	n
O=C(Nc1ccc(N2CCN(C3CCCCC3)C2=O)nc1)c1ccncc1	n	n	n	n	n
O=C(CCc1nc2sc3c(c2c(=O)[nH]1)CCCCC3)Nc1ccc(F)cc1F	42	n	n	n	n
Cc1ccc(-c2noc(Cc3nnc(-c4ccccc4)o3)n2)cc1	n	n	n	n	n
O=C(c1cscn1)N1CCc2[nH]nc(Nc3ccccc3)c2C1	n	n	n	n	n
Cc1ccc(NC(=O)Cn2c(=O)n(CCC(=O)NCCc3ccccc3)c(=O)c3ccccc32)cc1C	n	n	n	31.8	n
Cc1ccc(OCc2nc3ccccc3n2CC(=O)Nc2ccc(C(F)(F)F)cc2)cc1	n	n	n	n	n
Cc1ccc(NC(=O)CC2N=C(N3CCN(C)CC3)NC2=O)cc1C (stereo unspecified)	n	n	n	n	n
CCN1C(=O)C2(CCN(CC(C)C)CC2)CC12CCN(C(=O)c1ccc(Cl)cc1)CC2	n	n	n	n	n
SMILES	USP8 inh	USP7 block	OTUD3 block	USP10 inh	UCHL1 inh
COc1ccc(CNCc2cc3c(C)nn(-c4ccccc4)c3[nH]c2=O)cc1	64	n	n	n	n
COc1ccc(NC(=O)COc2cc(C)nc(-c3ccc(C)cc3)n2)c(OC)c1	46	n	n	30	n
CC(Sc1n[nH]c2nc3ccccc3n12)C(=O)Nc1ccc2c(c1)OCCO2 (stereo unspecified)	n	n	34	n	n
CC(C)COc1ccc(C(=O)Oc2ccc(-n3cnnn3)cc2)cc1	37	n	n	n	n
O=C(Oc1ccc(-n2cnnn2)cc1)c1ccc(Br)cc1	n	n	n	n	n
CC(C)OCCCN1C(=O)c2[nH]nc(-c3ccccc3O)c2C1c1cccc(Cl)c1 (stereo unspecified)	55	n	n	n	n
COc1ccc(C(=O)[C@@H]2[C@H](C(=O)OC(c3ccccc3)c3ccccc3)N3c4ccccc4C=CC3[C@@]23C(=O)Nc2ccccc23)cc1OC (stereo partly specified)	n	n	n	n	n

From PubChem
